Compounds with a hit are over-represented: about 3.8% of the library has one in this group of screens.
Hsp70 activator – Hsp70 transcriptional activation, primary screen; HeLa Hsp70 promoter luciferase reporter, luminescence; scaled: vehicle 0, proteasome-inhibitor control 100%; activation, % at 10 µM; hit rate 0.04% among 200,000;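 active = activation above the mean across all tested compounds plus 3 SD, cutoff set per campaign, cut at about 5.5% in these data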;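 also: 100% = MG132 at 30 µM as the positive control and 0% = DMSO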
HSP90 refold inh – HSP90 refolding inhibition in rabbit reticulocyte lysate; inhibition, % at 5.6 µM; hit rate 0.91% among 290,000; AID 1789; luciferase refolding luminescence, 3 h;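 active = inhibition above the screen-wide mean plus 3 SD, computed separately per campaign, cut at about 16% in these data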;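 also: 0% = DMSO wells and 100% = 60 µM geldanamycin wells; inhibitors lower the luminescence because luciferase stays unfolded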
HSF1 inhib – HSF1 inhibition; NIH3T3-HGL HSE-luciferase, MG132-induced, luminescence 8 h; active compounds read low; activity change, negative = inhibition, % at 7.5 µM (by protocol); hit rate 0.77% among 300,000; AID 2098;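 active = more than half of replicate wells show activity change below -50%, luminescence cut by over half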;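 also: luciferase reports HSF-1 transcriptional activity via heat shock element; 0% = median of DMSO wells and -100% = zero luminescence signal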
HSF1 activator – increases HSF-1 driven luciferase reporter signal | NIH3T3-HGL HSF-1 luciferase reporter, MG132, 8 h; 100% = twice DMSO control signal | activation, % at 9 µM | hit rate 1.7% among 300,000 | AID 504408;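 active = mean replicate activation of at least 50% with a set share of replicates each reaching 50%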;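 also: 0% = median of the neutral control wells and 100% = twice that signal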
NALP1 inh – inhibitors of NALP1 inflammasome in yeast. S. cerevisiae NALP1/ASC/caspase-1 growth, X-gal OD620, 72 h. hit rate 0.61% among 280,000. inhibition, % at 10 µM; in the data active = inhibition mostly above about 24%, no sharp cut-off; inactive = mostly below about 32%
p-CIP stab down – lowers stability of the mouse p/CIP coactivator protein. Q05BA5. F442A p/CIP-EGFP cells, EGFP fluorescence, 16 h. decrease of EGFP signal, % at 10 µM. hit rate 0.01% among 290,000. AID 1984;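 active = EGFP signal decrease of at least 30% at 10 µM or well 3 SD below plate mean, unless failing retest; inactive = the rest, including hits failing retest or dose response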
Target sequence (Q05BA5 1-1403): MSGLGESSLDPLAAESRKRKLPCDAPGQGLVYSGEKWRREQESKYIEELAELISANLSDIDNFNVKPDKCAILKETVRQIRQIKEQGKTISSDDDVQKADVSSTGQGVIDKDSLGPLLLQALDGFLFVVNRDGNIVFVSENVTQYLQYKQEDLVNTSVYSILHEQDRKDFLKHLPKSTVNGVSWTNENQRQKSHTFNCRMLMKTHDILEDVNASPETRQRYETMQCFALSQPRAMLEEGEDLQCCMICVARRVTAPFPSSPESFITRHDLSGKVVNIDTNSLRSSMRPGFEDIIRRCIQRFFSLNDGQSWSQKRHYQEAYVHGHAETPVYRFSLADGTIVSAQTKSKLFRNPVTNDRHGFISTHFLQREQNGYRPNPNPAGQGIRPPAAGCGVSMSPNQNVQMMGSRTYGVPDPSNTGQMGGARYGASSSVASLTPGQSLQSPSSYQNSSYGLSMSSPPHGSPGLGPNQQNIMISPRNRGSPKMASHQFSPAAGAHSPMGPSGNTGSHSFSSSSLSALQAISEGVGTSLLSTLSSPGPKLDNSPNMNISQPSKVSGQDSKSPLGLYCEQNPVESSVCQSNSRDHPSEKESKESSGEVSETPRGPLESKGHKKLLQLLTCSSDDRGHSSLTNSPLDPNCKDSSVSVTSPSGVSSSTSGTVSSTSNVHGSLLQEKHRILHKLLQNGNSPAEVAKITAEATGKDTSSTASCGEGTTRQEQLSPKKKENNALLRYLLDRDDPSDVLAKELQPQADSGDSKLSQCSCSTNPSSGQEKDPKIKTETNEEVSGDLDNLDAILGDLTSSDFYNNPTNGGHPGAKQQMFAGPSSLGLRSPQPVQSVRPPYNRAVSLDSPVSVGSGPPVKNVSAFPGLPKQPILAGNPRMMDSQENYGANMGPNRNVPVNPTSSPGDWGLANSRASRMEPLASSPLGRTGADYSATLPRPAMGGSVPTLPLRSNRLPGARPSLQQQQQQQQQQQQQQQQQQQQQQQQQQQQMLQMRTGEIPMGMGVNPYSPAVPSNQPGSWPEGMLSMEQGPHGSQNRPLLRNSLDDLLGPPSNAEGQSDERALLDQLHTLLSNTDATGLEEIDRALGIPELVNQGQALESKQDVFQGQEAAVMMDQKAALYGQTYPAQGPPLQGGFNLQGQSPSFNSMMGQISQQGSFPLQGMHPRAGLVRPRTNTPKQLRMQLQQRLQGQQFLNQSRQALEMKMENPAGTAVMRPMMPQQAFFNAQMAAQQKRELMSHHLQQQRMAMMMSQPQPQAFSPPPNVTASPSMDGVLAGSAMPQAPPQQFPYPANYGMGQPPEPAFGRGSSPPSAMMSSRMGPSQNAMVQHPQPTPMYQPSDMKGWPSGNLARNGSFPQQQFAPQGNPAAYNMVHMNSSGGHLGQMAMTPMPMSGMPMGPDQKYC
An asterisk follows results filed as active; ? = inconclusive; . = no result shown.

SMILES	Hsp70 activator	HSP90 refold inh	HSF1 inhib	HSF1 activator	NALP1 inh	p-CIP stab down
Cc1ccc2[nH]c3c(=O)n(CC(=O)N4CCN(C)CC4)ncc3c2c1	.	0.1	-4.4	3.3	12.1	9.3
COc1ccc(-c2nc(-c3ccccn3)no2)cc1	-0.6	94.1*	-77.8*	-79.5	1.5	-33.6
O=C(N/N=C/C(Cl)=C/c1ccccc1)c1ccccc1F	.	-5.2	32.7	76.0*	22.0	-26.3
Cc1ccc(CNC(=O)Nc2ccc3c(c2)N(C)C(=O)CS3)cc1	0.5	0.7	4.6	3.8	30.7*	-6.4
CCCc1nc(SCC(=O)Nc2cc(C)on2)c2ccccc2n1	0.1	6.7	54.2	105.5*	24.1	1.2
O=P(c1ccccc1)(c1ccccc1)c1nc(-c2ccc(Cl)cc2)oc1N1CCOCC1	-0.2	0.1	4.2	26.4	-7.5	13.6
c1ccc(Nc2c3c(nc4ccccc24)CCC3)cc1	-0.1	3.4	-7.3	-1.7	3.7	-2.9
O=S(=O)(Cc1noc(-c2ccccc2Cl)n1)c1ccccn1	.	1.6	23.0	61.2*	0.5	-0.8
O=C(CSC1CS(=O)(=O)c2cc([N+](=O)[O-])ccc21)NNC(=O)c1ccc(Cl)cc1 (stereo not drawn)	.	-1.6	16.3	61.3*	.	1.9
Cc1ccccc1-c1nn(-c2ccc(F)cc2F)cc1CNCCCO	-0.1	-0.1	-3.1	-9.1	19.8*	-5.6
O=C(CNC(=O)c1ccco1)NCC(=O)OCc1ccc(Cl)cc1Cl	.	-2.5	-2.3	25.3	2.9	29.6
Cn1c(=Nc2ccccc2)sc2ccccc21	-0.3	1.7	-0.7	7.2	10.1	1.1
CCC(CC)c1nnc(NC(=O)c2cc(-c3ccccc3)nc3ccccc23)s1	0.0	0.2	1.1	-7.7	24.6	-9.5
O=C(Nc1ccc(Cl)cc1)/C(=C/c1cccc(O)c1)c1nc2ccccc2s1	-0.2	2.2	-76.0*	-74.4	40.2	-1.7
CCOc1c(C)cc(S(=O)(=O)NCc2cccnc2)c(C)c1C	.	-5.8	-56.1*	-66.0	13.9	10.5
c1cc(CNC23CC4CC(CC(C4)C2)C3)ccn1	-0.3	1.5	0.6	20.1	27.4*	-3.1
COc1ccc(-n2nc(C(=O)NCc3ccco3)c3c4ccccc4n(C)c3c2=O)cc1	0.0	-0.1	13.4	17.5	32.0	-18.0
COc1cc(/C=C/C(=O)c2c(O)ccc3c(C)cc(=O)oc23)ccc1O	-0.2	10.5	72.6	113.2*	16.2	2.0
NC(=O)CCN1CCN(CCOC2Cc3cc(Cl)ccc3Sc3ccccc32)CC1 (stereo not drawn)	0.0	-3.2	20.3	59.4*	22.3	-1.0
NC(=O)CC(NC(=O)c1ccc(Br)cc1)c1ccc(N2CCCCCC2)c([N+](=O)[O-])c1 (stereo not drawn)	.	0.5	45.5	74.0*	4.3	-11.0
CCCCNC(=NCc1cccc(C(F)(F)F)c1)Nc1ccccc1	.	0.1	-1.2	0.4	-12.3	-3.5
CCN(C(=O)/C=C/c1ccc(OC)cc1)C1CCCCC1	.	-6.4	2.0	8.3	14.9	-3.8
O=C(CN1C(=O)C2C3C=CC(C3)C2C1=O)Nc1nncs1 (stereo not drawn)	-0.4	3.4	1.7	6.1	30.7	10.3
CCOc1ccc(NC(=O)c2cc3ccccc3cc2OC)cc1	.	1.2	22.4	74.7*	4.0	-5.4
COc1ccc(/C(O)=C2/C(=O)C(=O)N(Cc3ccco3)C2c2cccs2)cc1 (stereo not drawn)	-0.4	-1.1	20.8	22.1	4.7	6.2
SMILES	Hsp70 activator	HSP90 refold inh	HSF1 inhib	HSF1 activator	NALP1 inh	p-CIP stab down
COCCC1CCCCN1C(=O)c1cccc(OC2CCN(S(C)(=O)=O)CC2)c1 (stereo not drawn)	.	-6.7	-3.0	-4.1	8.7	-10.7
COc1ccc(-n2ncc3c(N(C)C4CCCCC4)ncnc32)cc1	.	79.1*	-85.0*	-87.3	17.5	-4.6
COc1ccc(S(=O)(=O)N2CCCCCC2)cc1C(=O)OCC(=O)NC(C)(C)C	0.0	2.8	-67.5*	-75.4	6.5	18.3
Cc1ccc(N(C)C(=O)CN(C)S(=O)(=O)c2ccc3c(c2)n(C)c(=O)c(=O)n3C)cc1	.	4.9	-91.0*	-92.7	35.5	2.5
Cc1cc(/C([O-])=C(/C(=S)Nc2ccc(F)cc2)[n+]2ccccc2)c(C)n1-c1ccc(F)cc1	-0.3	0.4	-1.1	7.0	-8.6	-3.1
N#C/C(=C\c1ccc(F)c(F)c1)C(=O)NC1CCCCC1	-0.3	1.3	-2.2	-17.6	60.4*	-14.0
COc1ccccc1Oc1ccc2c(c1)C(=O)N(c1ccc(Br)c3cccnc13)C2=O	0.0	-0.9	-74.6*	-81.2	-4.5	-5.0
CCOc1ccc(NC(=O)CCc2c(C)nn(-c3ccc(N4CCCCC4)nn3)c2C)cc1	.	-0.2	48.5	?	8.4	1.3
O=C(O)COc1ccccc1/C=N/NC(=O)CSc1nc2ccccc2s1	.	7.5	4.1	-19.0	.	-9.9
COc1ccc(-c2nc3c(s2)CN(S(C)(=O)=O)CC3)cc1OC	.	0.6	-2.4	-3.1	7.0	-0.2
O=C(Nc1ccc(OCc2ccccc2)cc1)c1cccs1	.	2.7	-2.5	40.3	14.6	-12.3
c1csc(-c2nc3ccccc3[nH]2)c1	-0.2	-4.0	.	.	-70.3	-4.5
O=C(Nc1ccc(OC(F)(F)F)cc1)Nc1cccc([N+](=O)[O-])c1	0.0	1.4	3.4	3.8	59.4*	-3.2
COCc1cc(CN2CCCC(C(=O)Nc3ccc(-c4ccco4)cc3)C2)ccc1OC (stereo not drawn)	.	-1.2	19.3	63.9*	10.5	-10.2
N#Cc1c(-c2ccc3c(c2)OCO3)csc1N	-0.4	-0.8	-81.3*	-83.3	-4.4	-1.6
COc1ccc(NS(=O)(=O)c2ccc(S(=O)(=O)N(C)C)cc2)cc1S(N)(=O)=O	-0.3	6.5	-4.5	14.9	6.6	-25.5
COc1ccc(NC(=O)CC2Sc3ncnn3C2=O)cc1 (stereo not drawn)	-0.1	0.2	-6.7	-5.7	94.8*	-3.1
COc1cccc(N(C(=O)CNC(=O)c2ccco2)C(C(=O)NC2CCCC2)c2cccnc2)c1 (stereo not drawn)	.	-1.9	-3.3	-8.0	5.2	-4.4
COCc1ccc(C(=O)N2CCCC(C(=O)c3ccc(SC)cc3)C2)s1 (stereo not drawn)	.	-1.9	9.6	18.8	21.8	-11.0
C/C(CC(=O)NCc1ccccc1)=N\NC(=O)c1cnccn1	-0.3	-2.0	-1.1	8.6	20.9	-3.5
CCn1c(=O)cc(SCC(=O)N2CCN(c3ccccc3F)CC2)c2ccccc21	-0.3	-2.0	16.5	54.2*	-3.2	-8.6
Cc1csc(NC(=O)Cc2c[nH]c3ccccc23)n1	0.0	-3.3	33.4	63.2*	16.5	0.1
C=Cc1ncc(OC)c2c1[nH]c1ccccc12	.	.	34.2	?	.	.
CCc1ccc(C2=NN(S(C)(=O)=O)C(c3cccs3)C2)cc1 (stereo not drawn)	0.3	1.5	47.9	70.3*	-0.6	-18.9
CCOC(=O)c1ccc(N2C=C(C(=O)OC)C(c3ccc(OC)c(O)c3)C(C(=O)OC)=C2)cc1	.	10.0	-7.7	-10.6	11.9	-3.0
COC(=O)CC(NC(=S)NC(=O)c1ccccc1)c1ccc(Br)cc1 (stereo not drawn)	.	1.8	6.9	23.6	3.3	-7.6

Source: PubChem
